40 compounds from ChEMBL document CHEMBL1157539, “Thousands of chemical starting points for antimalarial lead identification” (Nature, 2010) can be followed below.

The experiment deals with HepG2. In words: GSK_TCMDC: Percent inhibition of human HepG2 cell line. Test compounds present at 10uM. It is filed as functional.
Take `COc1ccc(CNC(=O)NC2CCN(c3ccnc(Nc4ccc(OC)cc4)n3)C2)cc1` (stereo not given): the Inhibition (commonly the share of the control response that was lost under treatment) came to 27%. In the case of `COc1cc(OC)c2c(C)cc(NCCCN3CCOCC3)nc2c1` it was 6%; in that of `CCCCCCN1CCN(Cc2cccc(NC(=O)c3cc4ccccc4s3)c2)CC1.O=C(O)C(F)(F)F`, 20%; in that of `CC[C@H]1CN(Cc2cccc(O)c2)CC[C@H]1CCCc1ccnc2ccc(O)cc12`, 14%.

On to `Nc1c2c(nc3ccc(NC(=O)c4ccccc4)cc13)CCCC2`, for which the Inhibition was found to be 0%. The figure for `Cc1ccc(-c2noc(COc3ccccc3C(=O)NC3CCCC3)n2)cc1` is 9%; for `O=C(Nc1cccc(-c2nc3ccccc3s2)c1)c1ccccc1[N+](=O)[O-]` it is 0%; for `O=C(NC1CCN(Cc2ccccc2)CC1)c1ccc(-c2nc3cc(Cl)c(Cl)cc3[nH]2)s1` it is 17%.

Regarding `O=C(Nc1ccc(Cl)c(Cl)c1)N1CCC(NCc2cccc([N+](=O)[O-])c2)CC1.O=C(O)C(F)(F)F`, the Inhibition came out at 8%. `O=C(NCCCCN1CCN(c2cccc3ccccc23)CC1)c1ccc(NC(=O)c2ccc(Cl)cc2)cc1` registered an Inhibition of 38%.

`CN1CCN(c2ccc(Nc3ncc(Cl)c(Nc4cccnc4C(N)=O)n3)cc2)CC1.Cl` came in with an Inhibition of 99%. For `CCCCNCc1ccc(-c2nc(CN(C(=O)Nc3cc([N+](=O)[O-])ccc3F)C3Cc4ccccc4C3)cs2)cc1.O=C(O)C(F)(F)F`, the Inhibition turned out to be 15%. The figure for `CCCC(C)N(Cc1ccc(C(C)(C)C)cc1)C(=O)c1ccc(OC)cc1` (stereo not given) is 7%; for `CO/C(=C/C=C/c1cc2cc(Cl)c(Cl)cc2[nH]1)C(=O)NC1CC(C)(C)N(C)C(C)(C)C1` it is 58%. The figure for `O=C(Nc1cccc(CN2CCCN(Cc3ccccc3)CC2)c1)c1ccc(-c2ccccc2)cc1.O=C(O)C(F)(F)F` is 45%. The figure for `CCN(CC)CCN(Cc1ccc(-c2ccc(C(F)(F)F)cc2)cc1)C(=O)Cn1c(CCc2cc(F)c(F)c(F)c2)nc(=O)c2ccccc21.O=C(O)C(O)C(O)C(=O)O` is 31%. On to `Cc1c(CNCCN2CCCCC2)c(C(=O)O)c(C)n1Cc1ccc(Cl)cc1`, for which the Inhibition was determined as 4%. In the case of `CN(CCCNC(=S)NC12CC3CC(CC(C3)C1)C2)CCCNc1ccnc2cc(Cl)ccc12` it was 73%; in that of `FC(F)(F)c1ccc2[nH]c(-c3ccc(-c4ccc(CNCc5cnn(-c6ccccc6)n5)cc4)s3)nc2c1.O=C(O)C(F)(F)F`, 27%. In the case of `Cc1cccc2nc(-c3ccc(-c4cccc(NC(=O)Nc5ccsc5)c4)s3)[nH]c12` it was 30%.

For the compound `CC1(C)N=C(N)N=C(N)N1OCCCOc1cc(Cl)c(Cl)cc1Cl.Cl`, the Inhibition is listed as 60%. The figure for `CC(C)(CNC(=O)[C@@H]1CCCCN1)c1nc(-c2ccc(Cl)c(O)c2)c(-c2ccncc2)[nH]1.Cl` is 0%; for `COc1ccc2nccc([C@@H](O)CN3CCC(NCc4ccc5c(c4)OCCO5)CC3)c2c1.O=C(O)C(=O)O` it is 9%.

Compound `O=C(Nc1cccc(-c2nn3ccccc3c2-c2ccnc(Nc3ccccc3)n2)c1)c1cc(F)ccc1F` had an Inhibition of 8%. The figure for `CN(C)c1ccc(-c2nnc(Sc3ccc(C#N)c([N+](=O)[O-])c3)n2Cc2ccco2)cc1` is 3%; for `COc1ccc(-n2c(=O)c3c(n4c(SC(C)C)nnc24)-c2ccccc2CC32CCCCC2)cc1` it is 0%; for `CC(C)(C)c1ccc(S(=O)(=O)Nc2ccccc2N2CCOCC2)cc1` it is 11%.

Take `O=C(NC1CCN(Cc2ccc(F)cc2)CC1)c1ccc(-c2cccc(C(F)(F)F)c2)s1.O=C(O)C(F)(F)F`: the Inhibition stood at 88%. In the case of `Cc1c(-c2cccc(C(C)(C)NC3CCN(Cc4ccccc4)CC3)c2)cnc(N)c1C.Cl` it was 14%. `COc1ccccc1OCCN(CC(O)COc1cccc2[nH]c3ccccc3c12)CC(O)COc1cccc2[nH]c3ccccc3c12` (stereo not given) showed an Inhibition of 16%. `O=C(/C=C/c1ccc(Cl)c(Cl)c1)NCCCCCN1CCC(NC(=S)Nc2ccc(Cl)cc2)CC1` registered an Inhibition of 62%.

`CN1CCN(c2cc(NC(=O)Nc3cccc(Cl)c3Cl)ccc2Cl)CC1.Cl` came in with an Inhibition of 2%.

The compound `O=C(Nc1ccccc1N1CCOCC1)c1ncoc1-c1ccccc1C(F)(F)F` registered an Inhibition of 0%. In the case of `O=C(Cn1cnc2c(nnn2Cc2ccccc2F)c1=O)Nc1ccc2c(c1)OCCO2` it was 0%. For the compound `CN1CCN(CCCNCc2ccc(Nc3nccc(Nc4ccc(Oc5ccccc5)cc4)n3)cc2)CC1`, the Inhibition is given as 17%.

As for `COc1ccc(S(=O)(=O)Nc2ccc(C(=O)NCc3ccccc3C(F)(F)F)cc2)cc1N1CCN(CC2CC2)CC1.O=C(O)C(F)(F)F`, the Inhibition stood at 27%.

On to `O=C(O)C(F)(F)F.O=S(=O)(NC1CCCCN(Cc2ccccc2O)C1)c1ccc(C(F)(F)F)cc1` (stereo not given), for which the Inhibition is 1%. The figure for `Cl.NC(=O)c1cccc(Nc2nccc(Nc3ccc(Oc4c(Cl)cccc4Cl)c(Cl)c3)n2)c1` is 2%. In the case of `Cc1cc(NCCCCCCN)nc(Nc2ccc(Cl)cc2)n1` it was 25%; in that of `O=S(=O)(Nc1ccc(CCN2CCC(N3CCCCC3)CC2)cc1)c1ccc2ccccc2c1`, 44%.
